Results from PubChem BioAssay (EPA / NIEHS).
Where “and” joins values, the source holds several entries; their conditions need not be identical. Equal entries are not always repeated. The source holds several records for some structures; these can differ, active in one and inactive in another. Calls of active or inactive are those of the source. Rule for the calls: active = hit-call score of the fitted dose curve at least 0.9, where 1 is the maximum; inactive = score below 0.9.

Assays:
[1] = ATG_GLI_CIS: Attagene CIS-FACTORIAL HepG2 Assay for human Zinc Finger Protein GLI1 (AID 2282945); conditions: HepG2, Attagene cis-factorial reporter mRNA, GLI element; actives raise or lower the signal
How it was run: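 Bidirectional curve fits relative to DMSO, using reporter mRNA levels from RT-PCR plus capillary electrophoresis. Cells were HepG2 transiently carrying cis-regulated reporter constructs, harvested 24 h after dosing.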

[2] = target: Bile acid receptor (Homo sapiens) (UniProt Q96RI1); test: ATG_IR1_CIS: Attagene CIS-FACTORIAL HepG2 Assay for human Nuclear Receptor Subfamily 1 Group H Member 4 (NR1H4), IR1 submotif (AID 2282946); conditions: IR1 reporter transcription, actives raise or lower the signal
How it was run: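 Cells (human HepG2) carry transiently transfected cis-promoter reporter transcription units. Compounds are incubated 24 h, total RNA is reverse-transcribed and amplified, and labelled fragments are resolved by capillary electrophoresis. Curves use DMSO as baseline.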

[3] = ATG_GRE_CIS: Attagene CIS-FACTORIAL HepG2 Assay for human Glucocorticoid Response Elements (GRE) (AID 2282947); conditions: HepG2 GRE cis-reporter, Attagene multiplex mRNA; actives raise or lower the signal
How it was run: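 Transient MRTU transfection of human HepG2 liver cells; cis-regulated reporters report endogenous factors. 24 h dosing → RNA isolation → RT-PCR → 6-FAM primer extension → HpaI cut → CE fragment analysis. Bidirectional fit, DMSO negative control.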

[4] = ATG_ISRE_CIS: Attagene CIS-FACTORIAL HepG2 Assay for human Interferon Regulatory Factor 1 (IRF1) binding to an Interferon-Stimulated Response Element (ISRE) (AID 2282948); conditions: HepG2 ISRE cis-reporter (Attagene), mRNA transcription readout; actives raise or lower the signal
How it was run: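 Transiently transfected HepG2 cells carrying cis-element reporter units, dosed 24 hours. Reporter mRNA quantified by RT-PCR, fluorescent primer extension, HpaI digestion and capillary electrophoresis. Bidirectional fitting relative to DMSO.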

[5] = ATG_M_32_CIS: Attagene CIS-FACTORIAL HepG2 Assay for M32 Transcription Factor (Internal Marker) (AID 2282949); conditions: HepG2 Attagene cis-factorial M32 reporter, mRNA; actives raise or lower the signal;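 note: background control marker of the multiplexed CIS panel rather than a real target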
How it was run: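 Fluorescent capillary electrophoresis peaks of HpaI-digested, FAM-labelled RT-PCR reporter products give the signal. Source: transiently transfected human liver HepG2 cells, 24 h after chemical dosing; bidirectional fitting against DMSO.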

[6] = ATG_M_06_CIS: Attagene CIS-FACTORIAL HepG2 Assay for M06 Transcription Factor (Internal Marker) (AID 2282950); conditions: HepG2 Attagene CIS-FACTORIAL M06 internal marker reporter; actives raise or lower the signal
How it was run: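 Steps: transfect HepG2 with multiplexed cis-element reporter constructs; dose chemical 24 h; extract RNA with DNase treatment; reverse-transcribe, PCR-amplify, 6-FAM label, HpaI digest; separate fragments by capillary electrophoresis. Activity fitted both directions versus DMSO.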

[7] = target: Hepatocyte nuclear factor 6 (Homo sapiens) (UniProt Q9UBC0); test: ATG_HNF6_CIS: Attagene CIS-FACTORIAL HepG2 Assay for human Hepatocyte Nuclear Factor 6 (HNF6) (AID 2282952); conditions: HepG2 Attagene cis-factorial HNF6 reporter transcription; actives raise or lower the signal
How it was run: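 Reporter mRNA induction or loss in HepG2 after 24 h exposure; transient cis-MRTU transfection; fragments quantified by capillary electrophoresis; bidirectional analysis, DMSO as negative control.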

[8] = target: Heat shock factor protein 1 (Homo sapiens) (UniProt Q00613); test: ATG_HSE_CIS: Attagene CIS-FACTORIAL HepG2 Assay for human Heat Shock Transcription Factor 1 (HSE) (AID 2282953); conditions: HepG2 HSE cis-reporter, Attagene RNA transcription; actives raise or lower the signal
How it was run: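 Cells were transfected with cis-element-driven reporter constructs, dosed for 24 h, then total RNA was reverse-transcribed and reporter cDNA amplified, FAM-labelled and digested with HpaI. Fragments were resolved by capillary electrophoresis; gain or loss was fitted against DMSO.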

[9] = ATG_MRE_CIS: Attagene CIS-FACTORIAL HepG2 Assay for human Metal Responsive Element (MRE) (AID 2282954); conditions: HepG2 MRE cis-reporter transcription, Attagene multiplex; actives raise or lower the signal
How it was run: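 Transient MRTU transfection of HepG2 (FuGene 6); 24 h dosing; total RNA → oligo(dT) RT, PCR, 6-FAM primer extension, HpaI cut, CE. Bidirectional fit vs DMSO.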

[10] = ATG_PBREM_CIS: Attagene CIS-FACTORIAL HepG2 Assay for human Phenobarbital-responsive Enhancer Module (PBREM) (AID 2282955); conditions: HepG2 PBREM cis-reporter, Attagene multiplexed transcription; actives raise or lower the signal
How it was run: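 Measures endogenous factor action on a phenobarbital-responsive enhancer module. HepG2 transiently carrying cis reporters, 24 h treatment, mRNA read-out by RT-PCR plus capillary electrophoresis.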

[11] = target: Paired box protein Pax-6 (Homo sapiens) (UniProt P26367); test: ATG_Pax6_CIS: Attagene CIS-FACTORIAL HepG2 Assay for human Paired Box 6 (PAX6) (AID 2282956); conditions: HepG2 CIS-FACTORIAL PAX6 reporter transcription, RNA readout; actives raise or lower the signal
How it was run: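 HepG2 cells transiently transfected with cis-promoter-driven multiplexed reporter units sensing endogenous transcription factor activity; 24 h chemical exposure. Reporter mRNA quantified by RT-PCR, 6-FAM labelling, HpaI digestion and capillary electrophoresis; bidirectional fit versus DMSO baseline.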

[12] = ATG_PXRE_CIS: Attagene CIS-FACTORIAL HepG2 Assay for human Pregnane X Receptor Element (PXRE) (AID 2282957); conditions: HepG2 Attagene CIS-FACTORIAL PXRE reporter, mRNA; actives raise or lower the signal
How it was run: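 Transiently transfected HepG2 cells were dosed and incubated for 24 h. RNA was then isolated, DNase-treated, reverse-transcribed and reporter sequences amplified. Labeled, HpaI-digested fragments were quantified by capillary electrophoresis against DMSO.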

[13] = ATG_PPRE_CIS: Attagene CIS-FACTORIAL HepG2 Assay for human Peroxisome Proliferator-activated Response Element (PPRE) (AID 2282958); conditions: HepG2 PPRE cis-element reporter, Attagene transcription factor profiling; actives raise or lower the signal
How it was run: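 PPRE activity in HepG2: transient cis-reporter transfection, 24 h compound incubation, reporter mRNA by RT-PCR and CE fluorescence; gain/loss fitted against DMSO.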

[14] = ATG_RORE_CIS: Attagene CIS-FACTORIAL HepG2 Assay for human RAR-related Orphan Receptor Element (RORE) (AID 2282959); conditions: HepG2 Attagene cis-factorial RORE reporter, mRNA; actives raise or lower the signal
How it was run: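 A 24-hour exposure of transfected HepG2 hepatoma cells precedes RNA isolation and reporter RT-PCR. Labeled products are digested with HpaI and resolved by capillary electrophoresis, with gain or loss of signal scored relative to DMSO.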

[15] = ATG_Sox_CIS: Attagene CIS-FACTORIAL HepG2 Assay for human SRY-box transcription factor (SOX) (AID 2282960); conditions: HepG2 Attagene cis-factorial SOX reporter, mRNA; actives raise or lower the signal
How it was run: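 HepG2, cis reporter units, 24 h exposure. Reporter mRNA: RT-PCR → FAM labelling → HpaI → CE fluorescence. Bidirectional fit vs DMSO.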

[16] = target: Transcription factor Sp1 (Homo sapiens) (UniProt P08047); test: ATG_Sp1_CIS: Attagene CIS-FACTORIAL HepG2 Assay for human Specificity Protein 1 (Sp1) (AID 2282961); conditions: HepG2 Sp1 cis-reporter transcription, actives raise or lower the signal
How it was run: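 Liver-derived HepG2 cells, cis-element reporter library, 24 h treatment; RNA isolated, cDNA amplified with reporter-specific primers, FAM-labeled fragments sized on capillary analyzer. DMSO baseline, bidirectional curve fit.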

[17] = ATG_SREBP_CIS: Attagene CIS-FACTORIAL HepG2 Assay for human Sterol Regulatory Element Binding (SREBP) (AID 2282962); conditions: HepG2 Attagene cis-factorial SREBP reporter, mRNA; actives raise or lower the signal
How it was run: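 HepG2 cells transiently transfected with multiplexed cis-promoter reporter units sensing endogenous transcription factors; reporter mRNA measured 24 h after dosing by RT-PCR, 6-FAM labeling, HpaI digestion and capillary electrophoresis. Bidirectional fit versus DMSO.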

[18] = target: Signal transducer and activator of transcription 3 (Homo sapiens) (UniProt P40763); test: ATG_STAT3_CIS: Attagene CIS-FACTORIAL HepG2 Assay for human Signal Transducer and Activator of Transcription 3 (STAT3) (AID 2282963); conditions: HepG2, Attagene cis-factorial STAT3 reporter transcription; actives raise or lower the signal
How it was run: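 Endogenous STAT3-responsive cis-element activity was read in transiently transfected HepG2 cells after 24 h treatment. Reporter transcripts were quantified via RT-PCR and capillary electrophoresis, with DMSO as negative control and bidirectional curve fitting.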

[19] = ATG_TA_CIS: Attagene CIS-FACTORIAL HepG2 Assay for human TA Basal Promoter (AID 2282964); conditions: HepG2 Attagene CIS-factorial TA basal promoter reporter; actives raise or lower the signal
How it was run: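 Steps: transfect HepG2 with MRTUs; dose 24 h; isolate RNA, DNase-treat, reverse-transcribe; PCR and FAM-label reporter cDNA; digest with HpaI 2h at 37 C; run capillary electrophoresis. Activity fitted both directions against DMSO.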

[20] = target: Hypoxia-inducible factor 1-alpha (Homo sapiens) (UniProt Q16665); test: ATG_HIF1a_CIS: Attagene CIS-FACTORIAL HepG2 Assay for human Hypoxia Inducible Factor 1 (HIF1A) (AID 2282951); conditions: HepG2 Attagene cis-factorial HIF1a reporter transcription; actives raise or lower the signal
How it was run: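 After 24 h chemical exposure of reporter-transfected HepG2 cells, reporter cDNA was PCR-amplified, labelled by 6-FAM primer extension (2 min 95 C, 20 s 68 C, 10 min 72 C), HpaI-cut (2 h, 37 C) and analysed by CE.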

Measured: AC50

Chain of Signal transducer and activator of transcription 3 (Homo sapiens) (P40763 whole entry, looked up): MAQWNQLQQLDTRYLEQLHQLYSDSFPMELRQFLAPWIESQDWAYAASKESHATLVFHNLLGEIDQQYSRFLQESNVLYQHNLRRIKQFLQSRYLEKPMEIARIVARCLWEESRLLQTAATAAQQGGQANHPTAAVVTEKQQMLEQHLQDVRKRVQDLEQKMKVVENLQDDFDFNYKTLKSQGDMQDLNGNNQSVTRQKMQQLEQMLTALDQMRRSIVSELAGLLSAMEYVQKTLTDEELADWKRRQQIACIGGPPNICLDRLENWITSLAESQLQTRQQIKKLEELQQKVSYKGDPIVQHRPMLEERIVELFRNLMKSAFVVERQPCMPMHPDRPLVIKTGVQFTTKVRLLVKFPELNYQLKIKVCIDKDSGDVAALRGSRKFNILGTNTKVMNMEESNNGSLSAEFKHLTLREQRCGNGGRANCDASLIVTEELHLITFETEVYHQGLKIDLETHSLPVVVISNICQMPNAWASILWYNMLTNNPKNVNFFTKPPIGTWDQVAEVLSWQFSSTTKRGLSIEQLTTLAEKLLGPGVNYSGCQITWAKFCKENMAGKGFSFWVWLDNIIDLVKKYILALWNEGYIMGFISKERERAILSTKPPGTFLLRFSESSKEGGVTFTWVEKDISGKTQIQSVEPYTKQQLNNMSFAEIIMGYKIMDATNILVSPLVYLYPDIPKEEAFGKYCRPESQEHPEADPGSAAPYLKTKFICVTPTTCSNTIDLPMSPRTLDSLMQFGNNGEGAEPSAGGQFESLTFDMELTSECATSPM
Chain of Hepatocyte nuclear factor 6 (Homo sapiens) (Q9UBC0 whole entry, looked up, the tested form may be a part): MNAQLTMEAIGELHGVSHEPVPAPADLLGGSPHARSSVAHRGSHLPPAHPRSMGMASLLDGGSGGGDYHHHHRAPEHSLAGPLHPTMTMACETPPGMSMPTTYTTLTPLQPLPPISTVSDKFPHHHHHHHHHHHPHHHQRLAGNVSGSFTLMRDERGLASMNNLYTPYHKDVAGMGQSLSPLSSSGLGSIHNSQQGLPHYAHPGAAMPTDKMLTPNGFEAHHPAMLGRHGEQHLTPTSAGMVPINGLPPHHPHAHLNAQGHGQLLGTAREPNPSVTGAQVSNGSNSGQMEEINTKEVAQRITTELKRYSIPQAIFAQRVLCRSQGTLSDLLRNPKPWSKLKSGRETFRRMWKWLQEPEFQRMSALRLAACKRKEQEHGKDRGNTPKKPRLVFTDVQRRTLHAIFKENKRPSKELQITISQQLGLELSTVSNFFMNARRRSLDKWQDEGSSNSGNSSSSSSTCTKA
Chain of Transcription factor Sp1 (Homo sapiens) (P08047 whole entry, looked up, the tested form may be a part): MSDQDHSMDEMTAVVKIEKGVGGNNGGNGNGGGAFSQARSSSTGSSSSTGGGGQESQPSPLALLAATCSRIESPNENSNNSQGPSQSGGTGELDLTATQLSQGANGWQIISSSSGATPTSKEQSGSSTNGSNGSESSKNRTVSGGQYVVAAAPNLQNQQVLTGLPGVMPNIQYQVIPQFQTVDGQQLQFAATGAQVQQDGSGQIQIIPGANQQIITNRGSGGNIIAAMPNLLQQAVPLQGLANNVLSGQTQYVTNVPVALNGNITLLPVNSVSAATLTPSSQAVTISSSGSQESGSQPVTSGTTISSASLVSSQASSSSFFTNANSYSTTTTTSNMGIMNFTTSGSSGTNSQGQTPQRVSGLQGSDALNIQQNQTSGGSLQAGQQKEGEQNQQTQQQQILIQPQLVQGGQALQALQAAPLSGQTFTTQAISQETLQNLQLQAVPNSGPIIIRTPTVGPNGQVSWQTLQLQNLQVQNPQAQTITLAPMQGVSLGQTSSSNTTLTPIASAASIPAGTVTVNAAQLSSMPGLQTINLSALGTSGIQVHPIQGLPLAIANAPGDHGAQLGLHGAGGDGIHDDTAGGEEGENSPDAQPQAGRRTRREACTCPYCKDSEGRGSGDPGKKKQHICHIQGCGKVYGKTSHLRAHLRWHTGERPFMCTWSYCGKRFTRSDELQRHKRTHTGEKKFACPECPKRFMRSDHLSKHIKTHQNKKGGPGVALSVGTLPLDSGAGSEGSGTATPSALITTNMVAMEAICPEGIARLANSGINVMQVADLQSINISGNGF
Chain of Hypoxia-inducible factor 1-alpha (Homo sapiens) (Q16665 whole entry, looked up): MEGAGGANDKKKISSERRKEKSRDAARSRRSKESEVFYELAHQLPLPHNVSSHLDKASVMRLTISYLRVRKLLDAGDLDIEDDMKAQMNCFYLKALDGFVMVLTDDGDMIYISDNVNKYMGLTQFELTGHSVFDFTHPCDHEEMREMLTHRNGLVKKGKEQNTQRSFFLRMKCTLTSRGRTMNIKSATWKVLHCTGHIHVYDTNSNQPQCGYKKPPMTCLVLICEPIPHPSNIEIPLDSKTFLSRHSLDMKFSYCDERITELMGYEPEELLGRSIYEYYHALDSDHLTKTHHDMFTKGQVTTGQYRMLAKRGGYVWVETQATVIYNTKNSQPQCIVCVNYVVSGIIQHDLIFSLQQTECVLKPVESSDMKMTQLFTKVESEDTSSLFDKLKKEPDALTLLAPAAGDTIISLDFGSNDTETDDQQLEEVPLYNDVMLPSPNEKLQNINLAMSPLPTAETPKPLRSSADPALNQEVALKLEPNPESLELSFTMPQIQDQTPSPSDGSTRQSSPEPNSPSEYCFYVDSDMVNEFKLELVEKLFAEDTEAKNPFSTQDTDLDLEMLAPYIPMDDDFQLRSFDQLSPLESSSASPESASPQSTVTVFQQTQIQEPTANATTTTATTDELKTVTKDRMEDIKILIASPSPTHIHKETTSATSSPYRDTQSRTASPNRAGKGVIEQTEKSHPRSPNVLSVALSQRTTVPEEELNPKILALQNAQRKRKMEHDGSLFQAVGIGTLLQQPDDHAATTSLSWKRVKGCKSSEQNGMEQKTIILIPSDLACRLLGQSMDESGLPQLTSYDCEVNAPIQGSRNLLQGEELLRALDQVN
Chain of Bile acid receptor (Homo sapiens) (Q96RI1 whole entry, looked up, the tested form may be a part): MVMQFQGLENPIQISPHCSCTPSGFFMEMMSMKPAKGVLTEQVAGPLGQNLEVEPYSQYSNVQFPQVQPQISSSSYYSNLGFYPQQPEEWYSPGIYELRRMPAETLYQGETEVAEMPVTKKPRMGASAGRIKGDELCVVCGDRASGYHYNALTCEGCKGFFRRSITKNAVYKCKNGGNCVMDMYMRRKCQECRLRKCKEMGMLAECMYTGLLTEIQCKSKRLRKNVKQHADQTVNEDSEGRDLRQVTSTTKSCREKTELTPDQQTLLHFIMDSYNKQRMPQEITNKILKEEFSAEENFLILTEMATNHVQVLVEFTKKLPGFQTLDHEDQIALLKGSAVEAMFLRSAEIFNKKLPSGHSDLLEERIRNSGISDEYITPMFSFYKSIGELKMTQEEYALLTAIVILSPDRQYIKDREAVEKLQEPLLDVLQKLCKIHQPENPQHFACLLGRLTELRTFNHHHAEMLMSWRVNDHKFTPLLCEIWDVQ
Chain of Paired box protein Pax-6 (Homo sapiens) (P26367 whole entry, looked up): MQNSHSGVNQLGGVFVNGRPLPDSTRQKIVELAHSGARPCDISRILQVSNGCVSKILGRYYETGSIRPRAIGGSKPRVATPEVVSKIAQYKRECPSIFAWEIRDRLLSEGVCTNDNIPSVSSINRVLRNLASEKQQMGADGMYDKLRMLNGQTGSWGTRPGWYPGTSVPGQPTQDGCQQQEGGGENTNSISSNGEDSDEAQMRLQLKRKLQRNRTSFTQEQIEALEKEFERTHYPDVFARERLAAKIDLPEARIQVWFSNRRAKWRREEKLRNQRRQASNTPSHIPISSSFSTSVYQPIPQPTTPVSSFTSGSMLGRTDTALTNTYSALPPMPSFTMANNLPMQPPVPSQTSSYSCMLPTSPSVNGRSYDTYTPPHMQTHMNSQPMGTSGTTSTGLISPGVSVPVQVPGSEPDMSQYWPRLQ
Chain of Heat shock factor protein 1 (Homo sapiens) (Q00613 whole entry, looked up, the tested form may be a part): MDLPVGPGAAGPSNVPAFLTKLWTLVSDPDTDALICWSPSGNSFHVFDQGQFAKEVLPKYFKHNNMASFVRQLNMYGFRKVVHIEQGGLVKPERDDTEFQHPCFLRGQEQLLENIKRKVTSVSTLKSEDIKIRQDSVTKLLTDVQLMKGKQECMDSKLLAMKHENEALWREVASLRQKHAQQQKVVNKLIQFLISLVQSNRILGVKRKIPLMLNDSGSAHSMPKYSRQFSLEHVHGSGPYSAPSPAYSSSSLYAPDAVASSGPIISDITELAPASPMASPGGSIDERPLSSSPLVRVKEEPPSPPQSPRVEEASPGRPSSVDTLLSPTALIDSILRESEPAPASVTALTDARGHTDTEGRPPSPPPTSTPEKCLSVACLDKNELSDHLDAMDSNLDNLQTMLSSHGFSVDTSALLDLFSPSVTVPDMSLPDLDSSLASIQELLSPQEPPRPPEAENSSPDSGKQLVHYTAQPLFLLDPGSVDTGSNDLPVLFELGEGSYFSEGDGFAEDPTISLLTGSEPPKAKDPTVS

O=c1c(-c2ccc(O)cc2)coc2cc(O)ccc12
active: [2] 52.6 µM and 100 µM | [13] 42 µM and 52.3 µM | [16] 38.8 µM | [17] 47.5 µM and 91.4 µM
inactive: [1] | [2] | [3] | [4] | [5] | [6] | [7] | [8] | [9] | [10] | [11] | [12] | [13] | [14] | [15] | [16] | [17] | [18] | [19]

OCCC(F)(F)C(F)(F)C(F)(F)C(F)(F)C(F)(F)C(F)(F)F
inactive: [1] | [2] | [3] | [4] | [5] | [6] | [20] | [7] | [8] | [9] | [11] | [12] | [13] | [14] | [15] | [16] | [17] | [18] | [19]
active: [2] 187 µM | [3] 133 µM | [4] 100 µM | [5] 100 µM | [8] 100 µM | [9] 147 µM | [11] 176 µM | [17] 100 µM

CCCCCCC(=O)O
active: [12] 53.4 µM
inactive: [1] | [2] | [3] | [4] | [6] | [20] | [7] | [8] | [9] | [10] | [11] | [12] | [14] | [15] | [16] | [17] | [18] | [19]

OC1CCC(C2CCCCC2)CC1 (stereo not drawn)
inactive: [1] | [2] | [3] | [4] | [5] | [6] | [7] | [8] | [9] | [11] | [12] | [13] | [14] | [15] | [16] | [17] | [18] | [19]
active: [1] 70.6 µM | [2] 100 µM | [4] 73.8 µM and 81.2 µM | [7] 154 µM | [9] 121 µM and 128 µM | [11] 127 µM | [12] 26.7 µM and 25.6 µM and 28.6 µM

CC(O)CO (stereo not drawn)
not listed: [10]
inactive: all other assays above

COC(=O)CCCCC(=O)OC
not listed: [10]
inactive: all other assays above

CCCCCCCCCCCCCC[N+](C)(C)C
inactive: [1] | [2] | [3] | [4] | [6] | [20] | [7] | [8] | [9] | [11] | [12] | [13] | [14] | [15] | [16] | [18] | [19]
active: [2] 9.85 µM | [9] 8.9 µM | [17] 6.57 µM and 2.76 µM | [18] 18.1 µM

N#C[C@@H]1CC(F)(F)CN1C(=O)CNC1CC2CCC(C1)N2c1ncccn1 (stereo partly drawn)
active: [12] 75.6 µM
not listed: [10]
inactive: all other assays above

CCCOc1sc(C(=O)N2CCC(c3cc(CN)ccc3F)CC2)c(C)c1Br
active: [2] 1.12 µM | [12] 2.09 µM | [17] 3.7 µM
not listed: [10] | [20]
inactive: all other assays above

Oc1cccc(O)c1
not listed: [10] | [20]
inactive: all other assays above

OCCC(F)(F)C(F)(F)C(F)(F)C(F)(F)C(F)(F)C(F)(F)C(F)(F)C(F)(F)F
inactive: [1] | [4] | [6] | [20] | [7] | [14] | [17] | [18] | [19]
active: [1] 59.2 µM | [4] 150 µM | [7] 171 µM | [8] 55.7 µM and 234 µM | [9] 47.3 µM and 150 µM | [11] 43.3 µM and 176 µM | [12] 52.1 µM and 98.7 µM | [14] 25.7 µM | [15] 33.4 µM and 150 µM | [16] 48.4 µM and 150 µM | [17] 222 µM
